Reference: article PMC4552634, “A New Set of Chemical Starting Points with Plasmodium falciparum Transmission-Blocking Potential for Antimalarial Drug Discovery” (PLoS ONE, 2015)
Screen size: about 13,000 compounds; about 3,200 (25%) showed an effect of 50% or more. Some of the results follow.

What follows are molecules tested on P. falciparum stage V gametocytes. Conditions: 48 h, 5 µM; inhibitor.
Parameters: BacTiter-Glo ATP luminescence viability of purified stage V gametocytes in 384-well plates, per cent inhibition versus DMSO

Structure (SMILES) | % Inhibition
CS(=O)(=O)NCCCNCc1cccc(-c2csc(-c3nc4ccccc4[nH]3)c2)c1 [TCMDC-133089] | -10.78%
CCNc1cc(C(=O)N[C@@H](Cc2ccccc2)[C@H](O)CNC2CCC(C)(C)C2)cc(N2CCCCS2(=O)=O)c1 (stereo partly drawn) [TCMDC-135302] | 9.387%
CC(=O)N(Cc1cccc(-c2ccc(CNCCc3ccccc3)cc2)c1)C1CCN(Cc2ccccc2)CC1 [TCMDC-140528] | 44.2%
COc1cc(CCNC(=N)/C=C/c2ccc(Cl)cc2)ccc1Cl [TCMDC-137457] | 106.7%
CCN(CC)CCOc1ccc(C(O)(C#CC(O)(c2ccc(C)cc2)c2ccc(OCCN(CC)CC)cc2)c2ccc(C)cc2)cc1 (centres unmarked) [TCMDC-137198] | 113%
CCCOc1ccc2ccccc2c1CNCCCCCCNCc1c(OCCC)ccc2ccccc12 [TCMDC-137966] | 143.6%
N#Cc1c(F)cc(N2CCC(NCC[C@H](N)Cc3ccc(F)c(F)c3)CC2)cc1F [TCMDC-132121] | 103.9%
CC(C)(C)c1ccc(O)c(CNC2CCCCC2)c1 [TCMDC-125856] | 17.68%
COc1cccc2cc(C(=O)N[C@@H](CC(C)C)C(=O)NC3CC[C@@H](C)N(C(=O)Nc4ccncc4)CC3=O)oc12 (stereo partly drawn) [TCMDC-134320] | -6.979%
N#Cc1ccc(N2C[C@@H](OCc3ccccc3)C[C@H]2C(=O)NCCC(c2ccccc2)c2ccccc2)c2ccccc12 [TCMDC-135421] | 62.52%
Cc1cccc(-c2cccc3c(NC(=O)N4CCc5cc6nccc(N7CCN8CCC[C@H]8C7)c6cc54)cccc23)n1 [TCMDC-140053] | -32.82%
COc1ccc(-c2nc(NC(=O)Cc3cccc(OC)c3)sc2C)cc1 [TCMDC-124331] | 95.1%
Cc1ccc(Nc2c3ccccc3nc3ccc(C)cc23)cc1 [TCMDC-124153] | -51.64%
CCCC(C)Nc1nc(C)cc(N[C@@H](CC(C)C)C(=O)NCc2ccc(C)cc2)n1 (some centres unmarked) [TCMDC-134897] | -16.22%
COc1ccc(Cl)cc1N1CCN(CCCNC(=O)c2ccc(-c3nc4cc(Cl)c(F)cc4[nH]3)cc2)CC1 [TCMDC-140094] | 66.12%
Cc1[nH]c2ccccc2c1C1CCN(CCCCNC(=O)c2ccc(-c3ccc(C#N)cc3)cc2)CC1 [TCMDC-138808] | 60.39%
Nc1cc(C=Cc2ccc(O)cc2)nc2ccccc12 [TCMDC-138973] | -27.13%
Cc1cccc(-c2cc3cc(Nc4ccnc5cc(-c6nccs6)ccc45)ccc3[nH]2)c1 [TCMDC-138348] | -37.38%
CN1CCC(C(=O)N(Cc2ccc(-c3ccc(CNCCc4ccc(S(C)(=O)=O)cc4)cn3)cc2)Cc2ccc3c(c2)OCO3)CC1 [TCMDC-141505] | 98.95%
CCc1c(CCNCCc2cccc(CCNCCc3ccc(OC)c(OC)c3CC)c2)ccc(OC)c1OC [TCMDC-132056] | 108.6%
O=C(Nc1cccc(CN2CCCN(CCc3ccccc3)CC2)c1)c1cc2ccccc2s1 [TCMDC-141870] | 77.28%
CS(=O)(=O)CCNCc1cccc(-c2cc3nccc(Nc4ccc(Oc5ccccc5)cc4)c3cc2Cl)c1 [TCMDC-138462] | -8.797%
Cc1cccc(Nc2nc(NCCCCN)nc3cc[nH]c(=O)c23)c1 [TCMDC-134946] | 47.91%

Structure (SMILES) | % Inhibition
CC(C)C[C@H](NC(=O)c1ccc(OCCN2CCOCC2)cc1)C(=O)N[C@H](/C=N/N(C)C(=O)c1ccccc1)CCc1ccccc1 [TCMDC-135854] | 17.32%
CC(C)C(=O)NC(c1cccs1)c1cc(Cl)c2cccnc2c1O (centres unmarked) [TCMDC-123636] | 43.04%
O=C(NCCNc1nc(NCCNC(=O)Nc2ccccc2)c2ccc(=O)n(-c3c(F)cccc3F)c2n1)Nc1ccccc1 [TCMDC-136645] | 74.46%
CC(=O)c1ccccc1C(=O)N1CCOc2ccc(C(O)C(c3ccccc3)c3ccccc3)cc2C1 (centres unmarked) [TCMDC-124667] | -12.26%
COCCN1CCC(CN(C)CC(C)(C)c2nc(-c3ccc(Cl)c(O)c3)c(-c3ccncc3)[nH]2)CC1 [TCMDC-140899] | -71.13%
O=C(/C=C/c1ccc(Cl)cc1)NCCCCCN1CCCN(C(=O)Nc2cccc(Cl)c2)CC1 [TCMDC-136102] | -54.14%
CNC(=S)NN=C(C)c1ccccn1 [TCMDC-123475] | 90.46%
CCCCc1cc(NCC)nc(Nc2cccc(OC)c2)n1 [TCMDC-133993] | 0.878%
CC(C)CNc1c2c(nc3cnn(-c4c5c(nc6cn[nH]c46)CCCC5)c13)CCCC2 [TCMDC-131555] | -4.273%
COc1cc(C2=NN(S(=O)(=O)c3c(C)cc(C)cc3C)CCCC2)ccc1Cl [TCMDC-136217] | 20.4%
O=C(/C=C/c1c[nH]c2ccccc12)NCCCCCN1CCC(c2c[nH]c3ccccc23)CC1 [TCMDC-139207] | -19.56%
O=C(Nc1ccc2c(c1)OCO2)c1cc(-c2cccnc2)cnc1NCc1ccc2c(c1)OCO2 [TCMDC-136698] | -17.08%
COc1ccc(CN2CCCC(OC(c3ccc(F)cc3)c3ccc(F)cc3)C2)c(O)c1 (centres unmarked) [TCMDC-136166] | 23.2%
C=CC[C@H](C[C@H](O)[C@H](Cc1ccccc1)NC(=O)c1ccc(-c2cccnn2)cc1)C(=O)NC1CCCCC1 [TCMDC-141421] | -14.32%
CCc1ccc(NC(=O)c2ccc(CN3CCCN(CCC(C)C)CC3)cc2)cc1 [TCMDC-136448] | -6.236%
CCCCCCOc1ccc(C(=O)NCCCC2CCN(CCCCCNC(=O)C=Cc3ccc(Cl)c(Cl)c3)CC2)cc1 [TCMDC-139575] | 7.423%
O=C(NC1CCCCC1)N(Cc1ccc(-c2cccc(CNCc3ccc4c(c3)OCO4)c2)cc1)C1CCN(Cc2ccccc2)CC1 [TCMDC-140640] | 55.3%
Cc1ccc2nc(C)cc(NN=Cc3cccc(Cl)c3)c2c1 [TCMDC-142063] | 87.16%
COc1ccc(OCC(O)CN(Cc2ccccc2OC)C(=O)Nc2ccc(Br)cc2)cc1 (centres unmarked) [TCMDC-141494] | 25.96%
CC[C@]1(C)C[C@@H](NC(=O)NC(=O)c2ccc(OC)cc2)[C@]2(C)[C@H](C)CC[C@]3(CCC(=O)[C@H]32)[C@@H](C)[C@@H]1OC(=O)NC(=O)c1ccc(OC)cc1 [TCMDC-139025] | 34.49%
CN1CCN(CCCN(Cc2cccc(-c3cccc(CNC4CCCC4)c3)c2)C(=O)/C=C/c2ccccc2)CC1 [TCMDC-140543] | 105.2%
CC(=O)Nc1nc(C(=O)Nc2ccc(-c3ccc(-c4nc5c(C)cccc5[nH]4)cc3)cc2)cs1 [TCMDC-137125] | -51.44%
Nc1nc(N)c2c(Sc3ccccc3)cccc2n1 [TCMDC-131943] | 8.754%

Structure (SMILES) | % Inhibition
COc1ccc(CN(C)CCCc2ccc(NC(=O)c3cccc4c(=O)c5ccccc5[nH]c34)cc2)cc1OC [TCMDC-131963] | 13.74%
CN(C)CCn1cc(C(=O)c2cc(Cl)ccc2O)cc1-c1nc2ccccc2c(=O)[nH]1 [TCMDC-125021] | -20.22%
Cn1nccc1C(=O)NCCNCc1ccc(-c2ccc(-c3nc4ccccc4[nH]3)s2)cc1.O=C(O)C(F)(F)F [TCMDC-133004] | -2.407%
Cc1cc(Nc2ccc(Cl)c(Cl)c2)n2nc(C)nc2n1 [TCMDC-124417] | -6.756%
Cc1cccc2[nH]c(-c3ccc(-c4ccc(NC(=O)C(C)CN(C)C)cc4)cc3)nc12 (centres unmarked) [TCMDC-137105] | -73.49%
CN(CCN)Cc1ccc(-c2ccc(-c3nc4cc(C(F)(F)F)ccc4[nH]3)s2)cc1.O=C(O)C(F)(F)F [TCMDC-132821] | 65.23%
COc1ccc2[nH]c3ccccc3c(=O)c2c1 [TCMDC-123948] | 14.64%
O=C(N1CCN(c2ccnc3cc4c(cc23)N(Cc2ccccc2)CC4)CC1)C(F)(F)F [TCMDC-140138] | 5.48%
COc1ccc(N2CCN(CCCN3CCN(C(=O)c4ccc(/C=C/c5ccc(Cl)c(Cl)c5)cc4)CC3)CC2)c(OC)c1 [TCMDC-138215] | -35.25%
CCOc1ccc(N(CC)S(=O)(=O)c2cc(Br)cc3c2N(C(=O)C2CC2)CC3)cc1 [TCMDC-125469] | 14.82%
COc1cc(Cc2cnc(N)nc2N)cc(OCCCCC2NC(=O)NC2=O)c1OC (stereo not drawn) [TCMDC-137299] | 4.359%
CC(=O)N(C)c1ccc(C(=O)Nc2cccc(-c3cccc(-c4nc5c(C)cccc5[nH]4)c3)c2)cc1 [TCMDC-136850] | -24.43%
CCNc1cc(C)nc(Nc2ccccc2)n1 [TCMDC-134006] | 18.88%
O=C(Cn1c2ccccc2c(=O)c2ccc(Cl)cc21)Nc1ccc(C(F)(F)F)cc1 [TCMDC-125568] | 64.99%
Cc1cc(CN2CCCN(c3ccc4c(c3)CCN(Cc3ccc(-c5ncc[nH]5)cc3)CC4)CC2)n(C)n1 [TCMDC-136550] | 22.45%
COc1ccc(NC(=O)/C=C/c2ccccc2Cl)cc1OCCN1CCC(N2CCN(C)CC2)CC1 [TCMDC-140757] | 11.04%
Cc1cc2cc(NC(=O)Nc3ccnc4ccccc34)ccc2n1C [TCMDC-139291] | -17.26%
N#Cc1ccc2c(c1)CN(C1CCC(NC(=O)C3=Cc4cc(Cl)ccc4OC3)CC1)CCC2 (centres unmarked) [TCMDC-133501] | -19.21%
COCC(C)n1c(SC(C)C(=O)Nc2cc([N+](=O)[O-])ccc2Cl)nc2ccccc2c1=O (stereo not drawn) [TCMDC-123709] | -35.25%
N#CN1CC[C@H](CS(=O)(=O)c2cccc(Br)c2)C1 [TCMDC-133806] | 9.818%
Cc1noc(C)c1-c1cccc(CNCc2cccc(-c3cccc(-c4nc5cccc(C)c5[nH]4)c3)c2)c1.O=C(O)C(F)(F)F [TCMDC-133050] | -47.47%
CC1CCN(CCCNc2ccc(C(=O)Nc3ccc(C(F)(F)F)cc3)cc2[N+](=O)[O-])CC1 [TCMDC-125683] | 88.85%
